Reference: PubChem BioAssay AID1159580 (chemical genetic matrix, 2015)
The campaign covered roughly 5,500 compounds. About 2,000 (36%) were called active. Another 18% or so got no clear call; they are omitted. Cut-off read from the data, not from the text of the source: active = normalized growth mostly below about 0.91 (no sharp cut-off); inconclusive = no clear call, values can overlap the other calls; inactive = mostly above about 0.92. Some of the results follow.

Experiment: chemical genetic growth profiling, strain panel (AID 1159580);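 note: tested at 20 µM; growth read once vehicle control cultures reached saturation at 30 °C; 1 = growth at the plate median or of vehicle wells; lower values mean less growth of the strain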
Details: S. cerevisiae deletion strains, growth OD

Measured: normalized growth

CNCC[C@H](Oc1ccc(C(F)(F)F)cc1)c1ccccc1
inactive: locus YAL040C, strain CLN3, stronger effect = lower value 0.981 | locus YCL061C, strain MRC1 (second series), stronger effect = lower value 0.985 | locus YDR150W, strain NUM1, stronger effect = lower value 0.993 | locus YDR363W, strain ESC2, stronger effect = lower value 1.01 | locus YER002W, strain NOP16, stronger effect = lower value 1.01 | locus YGR078C, strain PAC10, stronger effect = lower value 0.969 | locus YMR263W, strain SAP30, stronger effect = lower value 0.997 | locus YNL128W, strain TEP1, stronger effect = lower value 1.01 | locus YNL153C, strain GIM3, stronger effect = lower value 0.886 | locus YNL175C, strain NOP13, stronger effect = lower value 1 | locus YNL197C, strain WHI3, stronger effect = lower value 0.988 | locus YNL224C, strain SQS1, stronger effect = lower value 1 | locus YOR083W, strain WHI5 (second series), stronger effect = lower value 0.874 | locus YPL241C, strain CIN2, stronger effect = lower value 0.982
